Source: PubChem BioAssay AID678 (Vanderbilt High Throughput Screening Facility, 2007)
In all, about 1,700 compounds went through this assay and about 15 (0.9%) were called active.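 How the source made its calls: active means fluorescence response below the plate's average for near-maximal glutamate wells, less 3 SD of those wells; inactive means the rest.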 The list is a sample of the results.

molecular target: Metabotropic glutamate receptor 4 (Homo sapiens) (UniProt Q14833); experiment: mGluR4 calcium signal in M1 antagonist follow-up – cell-based, antagonist mode, secondary assay 1, M1 allosteric modulator project (AID 678); conditions: CHO-mGluR4 calcium flux, Fluo-4 fluorescence, glutamate EC80; at 10 µM; hits give low values;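 further: raw unnormalized fluorescence span taken in the window right after glutamate addition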

Fluorescence response (max-min), inactive:
CN(C)[C@@H]1C(=O)C(C(N)=O)=C(O)[C@@]2(O)C(=O)C3=C(O)c4c(O)ccc(Cl)c4[C@@H](O)[C@H]3C[C@@H]12 238
Cc1cccc(N2CCN(Cc3c(C)n(C)n(-c4ccccc4)c3=O)CC2)c1C 223
CCC1(C)Cc2c(sc3nc4n(c(=O)c23)CCCS4)CO1 (stereo unspecified) 249
O=C(NC1=NCCS1)c1ccc(Cl)s1 158
Cc1nc2ccccc2c2oc(C(=O)NCCCN3CCC(C)CC3)cc12 185
O=S(=O)(CCc1nc2ccccc2o1)c1ccc(Cl)cc1 249
CCOC(=O)C1=C(CC)Nc2ccccc2N=C1NC(=O)c1cccc(S(=O)(=O)N2CCCC2)c1 148
COc1ccc(CCn2c(=N)c(C(=O)NCc3ccco3)cc3c(=O)n4cccc(C)c4nc32)cc1 207
CCC(C(=O)OCCN(CC)CC)c1ccccc1 (stereo unspecified) 235
O=C(c1ccco1)N1CCN=C1SCc1cccc(Cl)c1 236
O=C1NC(Nc2nc3ccccc3s2)(C(F)(F)F)C(=O)N1C1CCCCC1 (stereo unspecified) 308
Cn1c(CCN2CCCCCC2)nc2cc(NC(=O)Nc3ccccc3)ccc21 225
CCOC(=O)c1c(-c2ccc(C)cc2C)csc1NC(=O)CSc1nnnn1C 167
CC(C)(C)n1nnnc1C(c1cccs1)N(Cc1cccnc1)CC1CCCO1 (stereo unspecified) 241
CCn1c(=N)n(CC(=O)c2cccc(OC)c2)c2ccccc21 268
O=C(C(NS(=O)(=O)c1cccc2nsnc12)c1ccccc1)N1CCN(c2ccccn2)CC1 (stereo unspecified) 228
C=CCn1c(=S)[nH]c2nc3c(cc2c1=O)COC(C)(C)C3 199
Cc1nc2c(-c3ccc(F)cc3)c(C)nn2c(C)c1CCC(=O)N1CCN(c2ccccn2)CC1 245
CN(C)CCOC(=O)C(c1ccccc1)C1(O)CCCC1 (stereo unspecified) 250
CCCCN(C)C(=O)c1ccc2c(c1)N(CC)C(=O)c1ccccc1S2(=O)=O 258
O=C(NCCCN1CCCCCC1)C1CC(=O)N(C2CCCC2)C1 (stereo unspecified) 241
CC1CCCC(C)N1CCCNC(=O)c1cc2c(=O)n(C)c3ccccc3c2n1C (stereo unspecified) 236
CCOc1ccccc1C(=O)NCCCn1ccnc1 200
O=S(=O)(c1ccc(OCC(O)CN2CCN(c3ccccc3Cl)CC2)cc1)N1CCOCC1 (stereo unspecified) 233
COc1cccc2sc(Nc3nc(C)c(C(C)=O)s3)nc12 200
CCC(C)(NC(=O)c1ccccn1)C(=O)NC1CCCCC1 (stereo unspecified) 237
